Reference: PubChem BioAssay (NCATS)
Records with an inconclusive call do not appear. Activity calls are given as the source filed them. Unless noted, calls come from the whole dose curve; as a rule, active = well fitted curve in the direction sought with a large enough effect; inconclusive = small, poorly fitted or top-dose-only effect, or another doubt; inactive = no such curve, though single readings can be large; an effect the other way counts as inactive or inconclusive.

Assays:
[1] = target: Peroxisome proliferator-activated receptor gamma (Homo sapiens) (UniProt P37231); assay: qHTS assay for small molecule antagonists of peroxisome proliferator-activated receptor gamma signaling (AID 588537; active = well fitted inhibition curve with a large enough effect in the signal ratio, with a control signal flat, not every such curve was filed as active; the % refers to the signal ratio;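 note: reporter cells co-stimulated with 50 nM rosiglitazone agonist during compound treatment; % of control where 0% means no effect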)
Procedure, shortened: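 Fluorescence at 460 and 530 nm (405 nm excitation) reported beta-lactamase cleavage of CCF4 after 2 h room-temperature loading. HEK293 reporter cells in 1% charcoal/dextran-treated FBS had received compound and rosiglitazone for 16 h.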

[2] = target: Vitamin D3 receptor (Homo sapiens) (UniProt P11473); assay: qHTS assay for small molecule antagonists of vitamin D receptor signaling (AID 588541; calls by dose curve;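 note: receptor activated by calcitriol during compound treatment; series mostly up to about 77 µM; % is set by controls: 0 for no effect and ±100 for the full control effect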)
Procedure, shortened: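 VDR-UAS-bla HEK293T cells in 2% charcoal-stripped FBS were stimulated with 1-alpha,25-dihydroxyvitamin D3 (3 nM final) plus compound for 16 h at 37 C. The beta-lactamase CCF4 readout was normalized to 50 nM agonist and DMSO, and Hill fits gave IC50.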

[3] = target: Vitamin D3 receptor (Homo sapiens) (UniProt P11473); assay: qHTS assay for small molecule agonists of vitamin D receptor signaling (AID 588543; calls by dose curve;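 note: 0% = DMSO basal and 100% = reference agonist control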)
Procedure, shortened: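 Reporter cells (HEK293T, VDR-UAS-bla) were seeded in medium with 2% charcoal-stripped serum and incubated 5 h, then compounds in concentration series were added for 16 h at 37 °C. Stimulation was scaled between DMSO basal and 50 nM 1α,25-dihydroxyvitamin D3.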

[4] = qHTS assay for small molecule agonists of retinoid X receptor alpha signaling (AID 588544; calls by dose curve;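 for activation: 0% = DMSO basal wells and 100% = reference agonist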); details: HEK293T RXRa-UAS-bla, beta-lactamase reporter, 18 h; 530 nm emission
[5] = target: Retinoic acid receptor RXR-alpha (Homo sapiens) (UniProt P19793); assay: as above
[6] = target: Thyroid hormone receptor beta (Homo sapiens) (UniProt P10828); assay: qHTS assay for small molecule agonists of thyroid hormone receptor beta signaling (AID 588545; calls by dose curve;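 note: 0% = DMSO only and 100% = 10 nM T3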)
Procedure, shortened: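 Compounds were tested as agonists in TR-UAS-bla-GripTite HEK 293 cells. After 18 hrs at 37 C, CCF4 substrate was added and fluorescence read after 2 hrs at room temperature.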

[7] = qHTS assay for small molecule antagonists of retinoid X receptor alpha signaling (AID 588546; active = well fitted inhibition curve with a large enough effect in the signal ratio, with a control signal flat, not every such curve was filed as active; the % refers to the signal ratio;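 note: cells stimulated with 9-cis-retinoic acid as agonist; % is set by controls: 0 for no effect and ±100 for the full control effect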); details: HEK293T RXRa-UAS-bla, beta-lactamase ratio, antagonist mode; measured here: W530 green channel, cytotoxicity proxy
Procedure, shortened: (§1)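 Beta-lactamase reporter inhibition, read as CCF4 fluorescence ratio (ex 405, em 460/530 nm) after 2 h at RT. HEK293T UAS-bla cells, 2500/well, were stimulated with 9-cis-RA at 500 or 100 nM final alongside test compound for 18 h at 37 C.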

[8] = target: Retinoic acid receptor RXR-alpha (Homo sapiens) (UniProt P19793); assay: as above; details: HEK293T RXRa-UAS-bla, beta-lactamase ratio, antagonist mode
Procedure, shortened: as §1

[9] = target: Thyroid hormone receptor beta (Homo sapiens) (UniProt P10828); assay: qHTS assay for small molecule antagonists of thyroid hormone receptor beta signaling (AID 588547; active = well fitted inhibition curve with a large enough effect in the signal ratio, with a control signal flat, not every such curve was filed as active; the % refers to the signal ratio;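 note: cells stimulated with 0.4 nM T3 agonist during compound exposure; series mostly up to about 77 µM; % is set by controls: 0 for no effect and ±100 for the full control effect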); details: TR-UAS-bla HEK293, beta-lactamase ratio, antagonist mode, 18 h
Procedure, shortened: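 TR-UAS-bla GripTite HEK293 cells in 2% charcoal/dextran FBS medium; compounds 0.59 nM to 92 uM with T3 at 0.4nM final, 18 h at 37 C. Beta-lactamase read by CCF4 fluorescence (460/530 nm); Hill fits gave IC50 and efficacy.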

[10] = target: Voltage-gated inwardly rectifying potassium channel KCNH2 (Homo sapiens) (UniProt Q12809); assay: qHTS Assay for Small Molecule Inhibitors of the Human hERG Channel Activity (AID 588834);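 note: top concentration of the series differs between compounds; % is set by controls: 0 for no effect and ±100 for the full control effect; lower thallium flux fluorescence means stronger hERG block; nearly all actives have a fitted effect of over 50% in size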
Procedure, shortened: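 Step 1: BacMam hERG transduction of U2OS, 4 hrs RT. Step 2: overnight 37 °C, plate 2000 cells/well, 4 hr. Step 3: FluxOR load, compound 10 min, stimulate, read fluorescence.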

[11] = qHTS assay for small molecule activators of the p53 signaling pathway (AID 651743; active = well fitted activation curve with a large enough effect in the signal ratio, not every such curve was filed as active; the % refers to the signal ratio; note: series mostly up to about 92 µM; % of control where 0% means no effect); details: HCT-116 p53RE-bla, beta-lactamase FRET ratio, 16 h; activation: stronger effect = higher value
Procedure, shortened: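 Following 16 hours of compound exposure at 37 C, HCT-116 cells bearing the p53RE-bla reporter were loaded with LiveBLAzer B/G FRET substrate for 2 hours at room temperature and fluorescence intensity was recorded.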

[12] = qHTS assay for small molecule disruptors of the mitochondrial membrane potential - 1 hr assay (AID 651754; calls by dose curve; note: % is set by controls: 0 for no effect and ±100 for the full control effect; nearly all actives have a fitted effect of over 35% in size)
Procedure, shortened: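 Loss of mitochondrial potential shifts the cationic dye from red mitochondrial aggregates to green cytoplasmic monomers. Cells (HepG2) are treated with compound for 1 hr before a 30 min dye incubation at 37C.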

[13] = qHTS assay for small molecule disruptors of the mitochondrial membrane potential - 5 hr assay (AID 651755; calls by dose curve; note: % is set by controls: 0 for no effect and ±100 for the full control effect; nearly all actives have a fitted effect of over 40% in size)
Procedure, shortened: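 Read-out: ratiometric Mito-MPS fluorescence, green monomer (ex 490/em 535) vs red mitochondrial aggregate (ex 540/em 590). HepG2 cells treated 5 hr at 37C before 30 min dye loading.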

[14] = target: Tumor necrosis factor (Homo sapiens) (UniProt P01375); assay: qHTS assay to identify small molecules that stimulate Tumor Necrosis Factor-alpha (TNF-alpha) secretion (AID 651757; active = well fitted curve in the direction sought with a large enough effect in the signal ratio; the % refers to the signal ratio; note: 0% is about no effect)
Procedure, shortened: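 Human monocytic THP-1 cells are plated, treated with compound and held at 37 C for 17 hrs. Labeled anti-TNF-alpha antibody mixture is then added; after 3 hr at room temperature, TR-FRET signal reports secreted TNF-alpha.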

[15] = qHTS assay for environmental chemicals that activate the Aryl hydrocarbon Receptor (AhR) signaling pathway (AID 651777); details: 1A2-DRE human hepatoma cells, luciferase, 24 h; activation: stronger effect = higher value; note: % of control where 0% means no effect; nearly all actives have a fitted effect of over 15% in size
Procedure, shortened: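 1A2-DRE human hepatoma reporter line; 1,200 cells/well; cmpd or DMSO 24 h, 37 C/5% CO2; One-Glo 30 min RT; luciferase lum.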

[16] = target: Peroxisome proliferator-activated receptor alpha (Homo sapiens) (UniProt Q07869); assay: qHTS assay for small molecule agonists of the peroxisome proliferator-activated receptor alpha (PPARalpha) signaling pathway (AID 651778); details: PathHunter PPARalpha complementation, chemiluminescence, 6 h; max response: stronger effect = higher value; note: % of control where 0% means no effect
Procedure, shortened: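 Enzyme-fragment complementation assay in which ligand-bound PPARalpha translocates and forms an active enzyme that generates chemiluminescence. Cells were plated overnight, exposed to compound for 6 hr at 37 C, and then given detection reagent for 60 min at room temperature.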

[17] = target: Nuclear receptor ROR-gamma (Homo sapiens) (UniProt P51449); assay: qHTS assay for small molecule antagonists of the retinoid-related orphan receptor gamma (ROR-gamma) signaling pathway (AID 651802);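 note: CHO cells with doxycycline-induced ROR-gamma expression; series mostly up to about 92 µM; % is set by controls: 0 for no effect and ±100 for the full control effect; nearly all actives have a fitted effect of over 60% in size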
Procedure, shortened: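 Steps: cells dispensed; compound or DMSO transferred by pin tool; doxycycline added to induce the ROR response element-driven luciferase; plates held 16hr at 37C; ONE-Glo added and luminescence measured.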

[18] = qHTS assay for small molecule agonists of the antioxidant response element (ARE) signaling pathway measured by Nrf2-dependant transcriptional activity (AID 720636; active = well fitted curve in the direction sought with a large enough effect in the repeat runs; an effect the other way counts as inactive or inconclusive;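 note: HepG2 cells with an ARE-driven luciferase reporter; % of control where 0% means no effect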)
Procedure, shortened: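 Cells: ARE-luc HepG2 with Nrf2-responsive luciferase. Medium contained 1% dialyzed FBS. Compound exposure lasted 16 hr at 37 C and 5% CO2, followed by ONE-Glo luciferase detection.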

[19] = qHTS assay for small molecule antagonists of the retinoid-related orphan receptor gamma (ROR-gamma) signaling pathway - cell viability counter screen (AID 720652; active = well fitted curve in the direction sought with a large enough effect in the repeat runs; an effect the other way counts as inactive or inconclusive;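 note: CHO reporter cells with doxycycline-induced ROR-gamma expression; series mostly up to about 92 µM; compound exposure lasted 16 hr before ATP read; % is set by controls: 0 for no effect and ±100 for the full control effect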)
Procedure, shortened: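 Steps: seed CHO cells bearing TET-inducible ROR and ROR response element-luciferase; rest 5 hr at 37 C; add compound, then doxycycline; incubate 16 hr; add CellTiter-Glo and read luminescence as ATP-based viability.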

[20] = qHTS assay for small molecule agonists of the antioxidant response element (ARE) signaling pathway measured by Nrf2-dependant transcriptional activity - cell viability counter screen (AID 720653; active = well fitted curve in the direction sought with a large enough effect in the repeat runs; an effect the other way counts as inactive or inconclusive; note: % is set by controls: 0 for no effect and ±100 for the full control effect); details: ARE-bla HepG2 viability, CellTiter-Glo ATP luminescence, 16 h; max response: stronger effect = lower value
Procedure, shortened: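 ARE-bla HepG2 cells treated with compounds for 16 h at 37C; this counter screen measures viability as intracellular ATP by CellTiter-Glo luminescence after 30 min at room temperature.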

[21] = qHTS assay for cell viability of HEK293 cells (AID 743288); details: ATP luminescence (CellTiter-Glo), 18 h; max response: stronger effect = lower value; note: % is set by controls: 0 for no effect and ±100 for the full control effect; nearly all actives have a fitted effect of over 50% in size
Procedure, shortened: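 Viable-cell counts were inferred from luciferase-based ATP content in HEK293 cells seeded at 2,000/well, pre-incubated ≥5 h, then dosed with DMSO-solubilised compounds for 18 h at 37 C.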

[22] = qHTS assay for cell viability of the p53RE-bla HCT-116 cell line (AID 743292); note: % is set by controls: 0 for no effect and ±100 for the full control effect; nearly all actives have a fitted effect of over 55% in size
Procedure, shortened: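 HCT-116 p53RE-bla cells seeded 4,000/well; 5 h at 37 C; compound (DMSO) added; 16 h at 37 C; CellTiter-Glo added, 30 min RT; luminescence read.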

[23] = target: Nuclear receptor subfamily 1 group I member 2 (Rattus norvegicus) (UniProt Q9R1A7); assay: qHTS assay for small molecule activators of the rat pregnane X receptor (rPXR) signaling pathway (AID 651751; call rule not given here; note: 0% is about no effect); details: rPXR reporter cells, luciferase (One-Glo), 24 h
[24] = qHTS assay for small molecule activators of the human pregnane X receptor (PXR) signaling pathway (AID 720659; call rule not given here; note: 0% is about no effect)

Sequence of Thyroid hormone receptor beta (Homo sapiens) (P10828 whole entry, looked up): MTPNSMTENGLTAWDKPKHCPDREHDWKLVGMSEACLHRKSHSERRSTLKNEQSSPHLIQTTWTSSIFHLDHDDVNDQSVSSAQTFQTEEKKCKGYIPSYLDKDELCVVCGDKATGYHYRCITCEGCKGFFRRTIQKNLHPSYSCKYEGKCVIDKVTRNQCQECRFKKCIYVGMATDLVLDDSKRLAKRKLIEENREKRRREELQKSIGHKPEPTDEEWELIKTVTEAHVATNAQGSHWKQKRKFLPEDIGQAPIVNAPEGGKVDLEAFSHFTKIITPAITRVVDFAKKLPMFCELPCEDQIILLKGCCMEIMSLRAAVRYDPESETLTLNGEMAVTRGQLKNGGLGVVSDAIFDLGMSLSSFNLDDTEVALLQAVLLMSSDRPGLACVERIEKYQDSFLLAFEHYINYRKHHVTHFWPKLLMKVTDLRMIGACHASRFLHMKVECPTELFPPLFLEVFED
Sequence of Vitamin D3 receptor (Homo sapiens) (P11473 whole entry, looked up): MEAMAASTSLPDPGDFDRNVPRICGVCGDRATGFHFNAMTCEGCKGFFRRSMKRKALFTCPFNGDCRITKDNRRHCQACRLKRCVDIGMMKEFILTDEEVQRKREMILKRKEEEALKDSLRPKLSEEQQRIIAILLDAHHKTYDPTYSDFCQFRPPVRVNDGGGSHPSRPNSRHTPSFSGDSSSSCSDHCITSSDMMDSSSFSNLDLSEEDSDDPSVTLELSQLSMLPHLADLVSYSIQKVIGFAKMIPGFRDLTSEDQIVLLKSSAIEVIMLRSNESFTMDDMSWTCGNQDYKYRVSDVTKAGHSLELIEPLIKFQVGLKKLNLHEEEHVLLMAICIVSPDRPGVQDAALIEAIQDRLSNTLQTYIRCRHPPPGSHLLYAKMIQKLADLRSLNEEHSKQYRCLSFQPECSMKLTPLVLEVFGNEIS
Sequence of Retinoic acid receptor RXR-alpha (Homo sapiens) (P19793 whole entry, looked up): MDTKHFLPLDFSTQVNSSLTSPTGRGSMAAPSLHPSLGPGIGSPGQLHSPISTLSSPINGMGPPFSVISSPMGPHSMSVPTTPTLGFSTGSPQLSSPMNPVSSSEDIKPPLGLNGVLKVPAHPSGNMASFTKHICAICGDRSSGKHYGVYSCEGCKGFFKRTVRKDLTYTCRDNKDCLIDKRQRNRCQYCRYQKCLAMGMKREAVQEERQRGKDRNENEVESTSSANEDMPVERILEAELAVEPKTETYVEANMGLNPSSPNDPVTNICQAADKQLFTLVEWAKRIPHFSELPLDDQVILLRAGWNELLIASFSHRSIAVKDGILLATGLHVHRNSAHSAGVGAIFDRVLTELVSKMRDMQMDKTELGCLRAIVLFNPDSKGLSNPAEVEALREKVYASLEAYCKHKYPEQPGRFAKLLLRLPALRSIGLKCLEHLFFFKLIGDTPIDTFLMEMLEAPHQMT
Sequence of Voltage-gated inwardly rectifying potassium channel KCNH2 (Homo sapiens) (Q12809 whole entry, looked up): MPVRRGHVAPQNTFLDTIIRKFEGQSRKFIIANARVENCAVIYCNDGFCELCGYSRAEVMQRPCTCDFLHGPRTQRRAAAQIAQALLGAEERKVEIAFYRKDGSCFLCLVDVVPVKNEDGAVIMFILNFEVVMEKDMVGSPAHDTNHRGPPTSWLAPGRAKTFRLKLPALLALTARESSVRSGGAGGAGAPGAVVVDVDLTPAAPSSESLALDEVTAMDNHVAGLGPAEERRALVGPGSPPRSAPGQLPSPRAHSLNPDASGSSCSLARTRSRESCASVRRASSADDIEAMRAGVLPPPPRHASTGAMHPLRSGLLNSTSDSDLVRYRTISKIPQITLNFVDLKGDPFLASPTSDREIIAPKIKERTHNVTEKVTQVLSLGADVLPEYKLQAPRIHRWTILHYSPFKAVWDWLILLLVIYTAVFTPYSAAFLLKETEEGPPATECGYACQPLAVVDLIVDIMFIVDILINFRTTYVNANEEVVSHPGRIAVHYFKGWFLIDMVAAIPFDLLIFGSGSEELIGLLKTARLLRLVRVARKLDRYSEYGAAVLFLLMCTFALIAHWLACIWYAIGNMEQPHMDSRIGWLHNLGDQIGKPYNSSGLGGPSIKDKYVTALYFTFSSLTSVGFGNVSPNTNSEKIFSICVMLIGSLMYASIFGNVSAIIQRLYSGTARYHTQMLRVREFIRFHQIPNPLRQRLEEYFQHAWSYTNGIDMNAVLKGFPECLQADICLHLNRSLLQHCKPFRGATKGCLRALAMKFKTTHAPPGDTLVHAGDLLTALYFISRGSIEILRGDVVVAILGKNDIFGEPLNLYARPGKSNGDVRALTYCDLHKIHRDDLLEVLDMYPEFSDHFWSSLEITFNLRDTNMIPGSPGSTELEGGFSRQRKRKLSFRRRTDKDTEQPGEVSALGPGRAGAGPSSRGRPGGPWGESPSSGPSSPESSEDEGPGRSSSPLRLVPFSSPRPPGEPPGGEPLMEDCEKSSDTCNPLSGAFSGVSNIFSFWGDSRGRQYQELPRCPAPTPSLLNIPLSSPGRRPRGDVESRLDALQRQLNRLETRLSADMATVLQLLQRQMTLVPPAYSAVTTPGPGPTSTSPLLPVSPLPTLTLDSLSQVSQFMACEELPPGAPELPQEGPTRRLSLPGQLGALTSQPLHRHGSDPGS
Sequence of Peroxisome proliferator-activated receptor gamma (Homo sapiens) (P37231 whole entry, looked up): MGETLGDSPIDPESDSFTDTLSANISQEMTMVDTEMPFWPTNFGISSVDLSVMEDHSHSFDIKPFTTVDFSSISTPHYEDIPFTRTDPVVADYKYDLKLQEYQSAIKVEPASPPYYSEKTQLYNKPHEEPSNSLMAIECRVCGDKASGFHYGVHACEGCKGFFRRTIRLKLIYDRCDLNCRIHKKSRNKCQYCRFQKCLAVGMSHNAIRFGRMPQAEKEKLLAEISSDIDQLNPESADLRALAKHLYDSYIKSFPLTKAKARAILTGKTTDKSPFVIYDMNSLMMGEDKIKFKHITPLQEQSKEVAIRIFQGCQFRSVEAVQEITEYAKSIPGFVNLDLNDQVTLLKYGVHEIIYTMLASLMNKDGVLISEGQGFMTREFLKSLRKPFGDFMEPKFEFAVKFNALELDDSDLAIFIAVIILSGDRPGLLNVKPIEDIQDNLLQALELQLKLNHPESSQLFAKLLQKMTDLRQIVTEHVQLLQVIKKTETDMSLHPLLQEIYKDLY
Sequence of Nuclear receptor subfamily 1 group I member 2 (Rattus norvegicus) (Q9R1A7 whole entry, looked up): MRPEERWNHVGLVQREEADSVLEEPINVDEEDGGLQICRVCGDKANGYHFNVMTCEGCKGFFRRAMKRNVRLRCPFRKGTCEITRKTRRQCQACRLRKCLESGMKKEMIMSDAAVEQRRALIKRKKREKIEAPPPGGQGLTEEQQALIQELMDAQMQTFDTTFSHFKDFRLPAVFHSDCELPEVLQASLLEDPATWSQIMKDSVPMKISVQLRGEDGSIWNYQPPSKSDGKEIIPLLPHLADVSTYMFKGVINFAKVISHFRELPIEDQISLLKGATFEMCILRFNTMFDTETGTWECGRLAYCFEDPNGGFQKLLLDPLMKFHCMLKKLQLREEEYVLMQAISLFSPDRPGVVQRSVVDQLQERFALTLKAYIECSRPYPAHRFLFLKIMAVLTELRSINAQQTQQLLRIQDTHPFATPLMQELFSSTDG
Sequence of Peroxisome proliferator-activated receptor alpha (Homo sapiens) (Q07869 whole entry, looked up, the tested form may be a part): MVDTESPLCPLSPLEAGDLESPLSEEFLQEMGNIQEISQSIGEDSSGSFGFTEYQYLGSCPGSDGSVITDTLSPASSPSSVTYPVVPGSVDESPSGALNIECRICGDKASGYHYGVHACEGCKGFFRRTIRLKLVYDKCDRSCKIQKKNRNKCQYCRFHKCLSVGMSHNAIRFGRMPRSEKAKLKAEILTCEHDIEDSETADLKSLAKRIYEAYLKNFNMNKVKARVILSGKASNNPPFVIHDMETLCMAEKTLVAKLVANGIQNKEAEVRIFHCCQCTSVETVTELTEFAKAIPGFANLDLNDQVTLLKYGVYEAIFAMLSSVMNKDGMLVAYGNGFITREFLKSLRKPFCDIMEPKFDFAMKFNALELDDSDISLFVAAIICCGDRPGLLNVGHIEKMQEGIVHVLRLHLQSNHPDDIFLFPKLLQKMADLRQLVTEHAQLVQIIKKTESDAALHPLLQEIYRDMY
Sequence of Nuclear receptor ROR-gamma (Homo sapiens) (P51449 whole entry, looked up): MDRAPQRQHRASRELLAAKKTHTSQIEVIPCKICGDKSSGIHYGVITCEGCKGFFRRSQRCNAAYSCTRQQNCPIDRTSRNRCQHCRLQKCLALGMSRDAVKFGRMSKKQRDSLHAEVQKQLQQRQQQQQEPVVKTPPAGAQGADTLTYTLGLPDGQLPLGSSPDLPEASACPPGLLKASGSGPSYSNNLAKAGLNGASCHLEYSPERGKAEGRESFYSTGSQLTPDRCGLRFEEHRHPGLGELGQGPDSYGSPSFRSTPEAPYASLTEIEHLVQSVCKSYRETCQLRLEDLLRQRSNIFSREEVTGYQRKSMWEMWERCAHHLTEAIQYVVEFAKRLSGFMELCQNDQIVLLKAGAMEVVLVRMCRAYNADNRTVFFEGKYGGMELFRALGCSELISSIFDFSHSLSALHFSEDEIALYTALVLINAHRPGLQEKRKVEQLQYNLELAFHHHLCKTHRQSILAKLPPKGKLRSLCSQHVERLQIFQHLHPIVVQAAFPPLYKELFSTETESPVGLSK
Sequence of Tumor necrosis factor (Homo sapiens) (P01375 whole entry, looked up): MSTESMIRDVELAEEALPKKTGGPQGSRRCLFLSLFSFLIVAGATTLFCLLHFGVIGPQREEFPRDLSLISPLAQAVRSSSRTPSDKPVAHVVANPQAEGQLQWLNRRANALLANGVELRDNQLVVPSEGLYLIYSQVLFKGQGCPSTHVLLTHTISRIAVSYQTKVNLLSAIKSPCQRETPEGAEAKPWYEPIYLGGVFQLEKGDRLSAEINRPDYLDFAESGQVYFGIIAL

Cc1cccc(O)c1C
inactive: Potency [1] | Potency [2] | outcome [3] | outcome [5] | outcome [6] | max response [8] 20.3% | activity change % (negative = inhibition) [9] 4.76% | Potency [10] | activation [11] -2.61% | Potency [12] | Potency [13] | outcome [14] | activation [15] -0.837% | max response [16] -2.92% | Potency [17] | Potency [18] | Potency [19] | max response [20] -1.51% | max response [21] -3.02% | Potency [22] | max response [23] -0.434% | outcome [24]
-18.7%: max response [4]
10.3%: max response [7]
